The results in this text go back to PubChem BioAssay AID2284067 (EPA ToxCast).

The source made the active and inactive calls. The calls were made as follows: active = hit-call score of the fitted dose curve at least 0.9, where 1 is the maximum; inactive = score below 0.9.

For this test, the target named is human DYRK1A CMGC Kinase, DYRK1A (gene 1859) (UniProt Q13627). The experiment in a line: ERF_FR_ENZ_hDYRK1A: Eurofins (ERF) Enzymatic Radiometric [Km ATP] KinaseProfiler LeadHunter Assay for human DYRK1A CMGC Kinase. The method, then:
ERF_FR_ENZ_hDYRK1A is a biochemical, single-readout assay that uses extracted gene-proteins in a cell-free assay. Measurements were taken 0.5 hour after chemical dosing in a 96-well plate. See DYRK1A Human CMGC Kinase Enzymatic LANCE Assay [Km ATP], Cerep.ERF_FR_ENZ_hDYRK1A is an assay component calculated from the ERF_FR_ENZ_hDYRK1A assay. It is designed to measure enzyme activity using a type of enzyme reporter as detected by fluorescence intensity with LANCE technology.Data from the assay component ERF_FR_ENZ_hDYRK1A was analyzed at the assay endpoint, ERF_FR_ENZ_hDYRK1A, in the positive analysis fitting direction relative to DMSO as the negative control and baseline of activity. Using a type of enzyme reporter, loss-of-signal activity can be used to understand changes in enzymatic activity as they relate to gene DYRK1A. To generalize the intended target to other relatable targets, this assay endpoint is annotated to the kinase intended target family, where the subfamily is serine/threonine kinase.
DYRK1A (h) is incubated with 8 mM MOPS pH 7.0, 0.2 mM EDTA, 50 uM […], 10 mM MgAcetate and [gamma-33P]-ATP (specific activity and concentration as required). The reaction is initiated by the addition of the Mg/ATP mix. After incubation for 40 minutes at room temperature, the reaction is stopped by the addition of phosphoric acid to […] a concentration of 0.5%. […]
As a reminder, the AC50 is the concentration giving half of the maximal activity seen. As to `O=C(/C=C/c1ccc(O)cc1)CC(=O)/C=C/c1ccc(O)cc1`, the AC50 was 128 nM (active).
